Drawing on PMC10812921, “Transcriptional Coactivator BOB1 (OBF1, OCA-B) Modulates the Specificity of DNA Recognition by the POU-Domain Factors OCT1 and OCT2 in a Monomeric Configuration”, this text covers binding signal for 16 sequences.

One experiment has as its target POU1 (OCT1 POU domain) (human, UniProt P14859 260-458). As to the kind of experiment: EMSA-SELEX-seq; no BOB1; 20 mM Tris-HCl pH 7.6, 140 mM NaCl, 10% glycerol, 0.5 mM EDTA, 0.05% Triton X-100, 0.1 mg/mL BSA, 0.1 mg/mL poly(dI-dC), 5 mM DTT, room temperature, 20 min; high values mean tight binding. The conditions noted are these: protein: recombinant; dsDNA, one strand shown. The method, boiled down:
(§1)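 With or without 28 ng coactivator protein, 30 ng of tagged POU-domain protein was combined with 300 ng of a PCR-amplified double-stranded random 35-nt library in 20 μL Tris–HCl pH 7.6 binding buffer for 20 min at RT. The protein came from E. coli BL21 and had been purified under denaturing conditions and renatured. Four rounds of cutting complex bands from native 6% PAGE, elution and PCR amplification preceded Illumina sequencing. The binding preference figure is the percentage of sequenced 8-mers matching a motif pattern.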
On the technique in general: A gel shift assay detects complexes by their altered migration in electrophoresis.

The target of the next experiment is T1, POU2 (OCT2 POU domain) (human, UniProt P09086 175-386).
T1 sequence: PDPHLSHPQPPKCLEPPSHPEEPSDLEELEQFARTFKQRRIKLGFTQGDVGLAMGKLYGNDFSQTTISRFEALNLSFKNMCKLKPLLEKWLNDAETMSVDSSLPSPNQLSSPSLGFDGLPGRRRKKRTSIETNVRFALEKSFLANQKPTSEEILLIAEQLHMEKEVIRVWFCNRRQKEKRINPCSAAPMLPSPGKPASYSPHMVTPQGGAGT
Described as above. The note with it: protein: recombinant; dsDNA, one strand shown. The method, boiled down:
as §1

Experiment [1] deals with POU1 (OCT1 POU domain);BOB1 (OBF1, OCA-B) (human;human, UniProt P14859;Q16633 260-458;1-256, |). Description: EMSA-SELEX-seq; with BOB1 (ternary complex band); 20 mM Tris-HCl pH 7.6, 140 mM NaCl, 10% glycerol, 0.5 mM EDTA, 0.05% Triton X-100, 0.1 mg/mL BSA, 0.1 mg/mL poly(dI-dC), 5 mM DTT, room temperature, 20 min; high values mean tight binding. The note with it: protein: recombinant;recombinant; copies: 1;1; dsDNA, one strand shown. In outline: as §1

Experiment [2] addresses T2, POU2 (OCT2 POU domain);BOB1 (OBF1, OCA-B) (human;human, UniProt P09086;Q16633 175-386;1-256, |).
T2 sequence 1: T1 sequence
T2 sequence 2: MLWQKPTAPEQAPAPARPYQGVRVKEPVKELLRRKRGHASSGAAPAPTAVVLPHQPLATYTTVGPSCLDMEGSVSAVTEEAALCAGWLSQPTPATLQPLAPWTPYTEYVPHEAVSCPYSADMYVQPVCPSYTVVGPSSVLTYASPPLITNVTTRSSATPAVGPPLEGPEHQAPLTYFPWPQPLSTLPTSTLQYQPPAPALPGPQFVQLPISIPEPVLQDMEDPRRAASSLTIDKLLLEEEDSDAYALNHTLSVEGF
Described as above. The note with it: protein: recombinant;recombinant; copies: 1;1; dsDNA, one strand shown. The method, boiled down:
as §1

Chain of POU1 (OCT1 POU domain) (P14859 260-458): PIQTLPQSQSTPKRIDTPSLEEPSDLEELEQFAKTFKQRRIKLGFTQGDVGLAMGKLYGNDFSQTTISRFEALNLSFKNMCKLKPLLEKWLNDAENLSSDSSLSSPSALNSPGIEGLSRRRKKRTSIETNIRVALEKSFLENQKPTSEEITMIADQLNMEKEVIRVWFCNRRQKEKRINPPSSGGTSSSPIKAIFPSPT

With AATCCAAT, the binding signal with POU1 (OCT1 POU domain) was 0.0507 % of ANNNNAAN 8-mers; in the experiment with POU2 (OCT2 POU domain) it was 0.0552 % of ANNNNAAN 8-mers; in experiment [1], 0.0605 % of ANNNNAAN 8-mers; in experiment [2], 0.0504 % of ANNNNAAN 8-mers.
On the same counts, the results for ATCTAAAA are 0.0564 % of ANNNNAAN 8-mers, 0.0524 % of ANNNNAAN 8-mers, 0.0535 % of ANNNNAAN 8-mers and 0.0669 % of ANNNNAAN 8-mers.
Turning to AATTAAAA, the binding signal with POU1 (OCT1 POU domain) is 0.364 % of ANNNNAAN 8-mers; in the experiment with POU2 (OCT2 POU domain), 0.399 % of ANNNNAAN 8-mers; in experiment [1], 0.156 % of ANNNNAAN 8-mers; in experiment [2], 0.151 % of ANNNNAAN 8-mers.
As for AAAGTAAA, the binding signal in the experiment with POU1 (OCT1 POU domain) is 0.0988 % of ANNNNAAN 8-mers; with POU2 (OCT2 POU domain), 0.0714 % of ANNNNAAN 8-mers; in experiment [1], 0.114 % of ANNNNAAN 8-mers; in experiment [2], 0.0759 % of ANNNNAAN 8-mers.
As for ATCGTAAG, the binding signal with POU1 (OCT1 POU domain) is 0.0343 % of ANNNNAAN 8-mers; with POU2 (OCT2 POU domain), 0.0449 % of ANNNNAAN 8-mers; in experiment [1], 0.0379 % of ANNNNAAN 8-mers; in experiment [2] it was 0.0388 % of ANNNNAAN 8-mers.
On to AGTGGAAC, for which the binding signal was 0.0267 % of ANNNNAAN 8-mers in the experiment with POU1 (OCT1 POU domain), 0.0207 % of ANNNNAAN 8-mers with POU2 (OCT2 POU domain), 0.0281 % of ANNNNAAN 8-mers in experiment [1] and 0.0314 % of ANNNNAAN 8-mers in experiment [2].
ATCGCAAT: the binding signal in the experiment with POU1 (OCT1 POU domain) was 0.0336 % of ANNNNAAN 8-mers; with POU2 (OCT2 POU domain) it was 0.0391 % of ANNNNAAN 8-mers; in experiment [1] it was 0.0328 % of ANNNNAAN 8-mers; in experiment [2], 0.0347 % of ANNNNAAN 8-mers.
For the sequence ACGTTAAC, the binding signal was 0.024 % of ANNNNAAN 8-mers with POU1 (OCT1 POU domain), 0.0316 % of ANNNNAAN 8-mers with POU2 (OCT2 POU domain), 0.0234 % of ANNNNAAN 8-mers in experiment [1] and 0.0289 % of ANNNNAAN 8-mers in experiment [2].
In the case of ACAAGAAG, the binding signal in the experiment with POU1 (OCT1 POU domain) is 0.0347 % of ANNNNAAN 8-mers; in the experiment with POU2 (OCT2 POU domain), 0.0316 % of ANNNNAAN 8-mers; in experiment [1], 0.0273 % of ANNNNAAN 8-mers; in experiment [2], 0.0322 % of ANNNNAAN 8-mers.
Consider AGTTCAAA, for which the binding signal with POU1 (OCT1 POU domain) was 0.0355 % of ANNNNAAN 8-mers; with POU2 (OCT2 POU domain), 0.0357 % of ANNNNAAN 8-mers; in experiment [1] it was 0.0386 % of ANNNNAAN 8-mers; in experiment [2], 0.0421 % of ANNNNAAN 8-mers.
On the same counts, the results for ACTGTAAT are 0.0572 % of ANNNNAAN 8-mers, 0.0788 % of ANNNNAAN 8-mers, 0.0464 % of ANNNNAAN 8-mers and 0.0504 % of ANNNNAAN 8-mers.
AGCCCAAT: the binding signal with POU1 (OCT1 POU domain) was 0.0168 % of ANNNNAAN 8-mers; in the experiment with POU2 (OCT2 POU domain) it was 0.019 % of ANNNNAAN 8-mers; in experiment [1], 0.0226 % of ANNNNAAN 8-mers; in experiment [2] it was 0.0231 % of ANNNNAAN 8-mers.
For the sequence ATCTAAAT, the binding signal was 0.172 % of ANNNNAAN 8-mers with POU1 (OCT1 POU domain), 0.227 % of ANNNNAAN 8-mers with POU2 (OCT2 POU domain), 0.123 % of ANNNNAAN 8-mers in experiment [1] and 0.123 % of ANNNNAAN 8-mers in experiment [2].
As for ATACTAAT, the binding signal in the experiment with POU1 (OCT1 POU domain) was 0.17 % of ANNNNAAN 8-mers; in the experiment with POU2 (OCT2 POU domain) it was 0.182 % of ANNNNAAN 8-mers; in experiment [1], 0.0745 % of ANNNNAAN 8-mers; in experiment [2], 0.11 % of ANNNNAAN 8-mers.
Regarding AGCGCAAC, the binding signal in the experiment with POU1 (OCT1 POU domain) is 0.0103 % of ANNNNAAN 8-mers; in the experiment with POU2 (OCT2 POU domain) it was 0.0104 % of ANNNNAAN 8-mers; in experiment [1] it was 0.0125 % of ANNNNAAN 8-mers; in experiment [2] it was 0.0107 % of ANNNNAAN 8-mers.
Consider AATCTAAA, for which the binding signal in the experiment with POU1 (OCT1 POU domain) is 0.107 % of ANNNNAAN 8-mers; with POU2 (OCT2 POU domain), 0.129 % of ANNNNAAN 8-mers; in experiment [1] it was 0.0726 % of ANNNNAAN 8-mers; in experiment [2], 0.0669 % of ANNNNAAN 8-mers.
